From PubChem BioAssay (Tox21)
The source made the active and inactive calls. Calls follow the shape of the dose curve; as a rule, active = well fitted curve in the direction sought with a large enough effect in the repeat runs; inconclusive = weak or mixed curves; inactive = flat fitted curve, though single readings scatter.

Assay: qHTS assay to test for compound auto fluorescence at 460 nm (blue) in HEK293 cells (AID 720678)
Settings: blue autofluorescence 405/460 nm; series mostly up to 91.3 µM
Summary of the method: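 Triamterene serves as the blue fluorophore standard. Compound signal at 405/460 nm is read in HEK293 wells (2,000 cells, 10% dialyzed FBS) after overnight treatment at 37C.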
In the case of `CNCC(O)c1ccc(O)cc1` (centres undefined), the outcome is reported as “inactive”.
With `Clc1cnc(Oc2ccc(Oc3ncc(Cl)cc3Cl)cc2)c(Cl)c1` the outcome was “inactive”.
For `COC(C)(C)CCCC(C)C/C=C/C(C)=C/C(=O)OC(C)C` (centres undefined), the outcome was “inactive”.
With `COc1nc(NC(C)C)nc(NC(C)C)n1` the outcome was “inactive”.
In the case of `CN(C)C(=O)Nc1cccc(C(F)(F)F)c1`, the outcome is reported as “inactive”.
With `Nc1nc(N)nc(NC2CC2)n1` the outcome was “inactive”.
For `Nc1ccc([As](=O)(O)O)cc1`, the outcome was “inactive”.
For `CCOP(=S)(OCC)Oc1ccc([N+](=O)[O-])cc1`, the outcome was “inactive”.
With `CCCOC(=O)c1ccccc1C(=O)OCCC` the outcome was “inactive”.
In the case of `CC(=O)C1CCOC1=O` (centres undefined), the outcome is reported as “inactive”.
For `CC[N+](=O)[O-]`, the outcome was “inactive”.
In the case of `Cc1ccc(N)cc1`, the outcome is reported as “inactive”.
For `Cl/C=C/Cl`, the outcome was “inactive”.
For `Nc1cccc(Cl)c1`, the outcome was “inactive”.
For `CCOP(=S)(OCC)Oc1cc(C)nc(C(C)C)n1`, the outcome was “inactive”.
In the case of `O=C(O)COc1ccccc1`, the outcome is reported as “inactive”.
In the case of `Cc1cccc(C)c1NC(=O)CN1CCCC1=O`, the outcome is reported as “inactive”.
For `Nc1ncc([N+](=O)[O-])s1`, the outcome was “inactive”.
With `CCCCC(CC)C(=O)Cl` (centres undefined) the outcome was “inactive”.
For `ClCCOCCCl`, the outcome was “inactive”.
For `COS(=O)(=O)OC`, the outcome was “inactive”.
For `FC(F)(F)c1ccc(Cl)cc1`, the outcome was “inactive”.
For `CCSC(=O)N1CCCCCC1`, the outcome was “inactive”.
For `Cc1cccc(N)c1C`, the outcome was “inactive”.
In the case of `CCOC(=O)CC(SP(=O)(OC)OC)C(=O)OCC` (centres undefined), the outcome is reported as “inactive”.
For `CC(C)c1cccc(C(C)C)c1O`, the outcome was “inactive”.
For `Cc1cc(O)ccc1Cl`, the outcome was “inactive”.
For `O=C(O)CCCc1ccc(N(CCCl)CCCl)cc1`, the outcome was “inactive”.
For `O=[N+]([O-])c1ccc(Cl)cc1`, the outcome was “inactive”.
In the case of `CN(C)C(=O)C(c1ccccc1)c1ccccc1`, the outcome is reported as “inactive”.
With `Nc1cc(Cl)cc(Cl)c1` the outcome was “inactive”.

Assay: qHTS assay to test for compound auto fluorescence at 590 nm (red) in HEK293 cells (AID 720679)
Settings: red autofluorescence 540/590 nm; series mostly up to 91.3 µM
Summary of the method: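 We plated HEK293 cells in 10% dialyzed FBS medium, let them adhere for 4-5 hr, then added 23 nL compound. Overnight at 37C and 5% CO2 preceded fluorescence measurement at 540/590nm.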
With `CNCC(O)c1ccc(O)cc1` (centres undefined) the outcome was “inactive”.
With `Clc1cnc(Oc2ccc(Oc3ncc(Cl)cc3Cl)cc2)c(Cl)c1` the outcome was “inactive”.
In the case of `COC(C)(C)CCCC(C)C/C=C/C(C)=C/C(=O)OC(C)C` (centres undefined), the outcome is reported as “inactive”.
With `COc1nc(NC(C)C)nc(NC(C)C)n1` the outcome was “inactive”.
For `CN(C)C(=O)Nc1cccc(C(F)(F)F)c1`, the outcome was “inactive”.
In the case of `Nc1nc(N)nc(NC2CC2)n1`, the outcome is reported as “inactive”.
With `Nc1ccc([As](=O)(O)O)cc1` the outcome was “inactive”.
For `CCOP(=S)(OCC)Oc1ccc([N+](=O)[O-])cc1`, the outcome was “inactive”.
In the case of `CC(=O)C1CCOC1=O` (centres undefined), the outcome is reported as “inactive”.
In the case of `Cc1ccc(N)cc1`, the outcome is reported as “inactive”.
With `Cl/C=C/Cl` the outcome was “inactive”.
In the case of `Nc1cccc(Cl)c1`, the outcome is reported as “inactive”.
In the case of `CCOP(=S)(OCC)Oc1cc(C)nc(C(C)C)n1`, the outcome is reported as “inactive”.
For `O=C(O)COc1ccccc1`, the outcome was “inactive”.
In the case of `Cc1cccc(C)c1NC(=O)CN1CCCC1=O`, the outcome is reported as “inactive”.
For `Nc1ncc([N+](=O)[O-])s1`, the outcome was “inactive”.
For `CCCCC(CC)C(=O)Cl` (centres undefined), the outcome was “inactive”.
In the case of `ClCCOCCCl`, the outcome is reported as “inactive”.
For `COS(=O)(=O)OC`, the outcome was “inactive”.
In the case of `FC(F)(F)c1ccc(Cl)cc1`, the outcome is reported as “inactive”.
In the case of `CCSC(=O)N1CCCCCC1`, the outcome is reported as “inactive”.
For `CCOC(=O)CC(SP(=O)(OC)OC)C(=O)OCC` (centres undefined), the outcome was “inactive”.
For `CC(C)c1cccc(C(C)C)c1O`, the outcome was “inactive”.
In the case of `Cc1cc(O)ccc1Cl`, the outcome is reported as “inactive”.
For `O=C(O)CCCc1ccc(N(CCCl)CCCl)cc1`, the outcome was “inactive”.
For `O=[N+]([O-])c1ccc(Cl)cc1`, the outcome was “inactive”.
In the case of `CN(C)C(=O)C(c1ccccc1)c1ccccc1`, the outcome is reported as “inactive”.
For `Nc1cc(Cl)cc(Cl)c1`, the outcome was “inactive”.
